Structures are written as SMILES. Inconclusive results are not listed. Values without a mark were called inactive. Active and inactive are the calls of the source. The call rests on the fitted dose curve; in most records, active means well fitted inhibition curve with a large enough effect; inconclusive means small, poorly fitted or top-dose-only effect, or effect the other way; inactive means flat fitted curve, though single readings scatter.

Consider 17 compounds from PubChem BioAssay AID493170 (National Center for Advancing Translational Sciences (NCATS), 2011).
On the % scale 0 is the no-effect control and ±100 the full control effect; potency means the concentration at half of the fitted maximal effect.

In this experiment the target is Ubiquitin carboxyl-terminal hydrolase 2 (Homo sapiens) (UniProt O75604). In words: Ub-rhodamine 110 based assay for inhibitors Ubiquitin-specific Protease USP2a. Further: nearly all actives have a fitted effect of over 50% in size. The settings on record: USP2a Ub-rhodamine110 cleavage, fluorescence; series mostly up to 38.3 µM; activity change, negative = inhibition: at the top concentration. The procedure, abridged: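 5 nM USP2a preincubated with compounds for 30 min at RT in 20 mM Tris-HCl pH 8.0, 2 mM CaCl2, 2 mM beta-mercaptoethanol, 0.05% CHAPS. Cleavage of 150 nM Ub-rhodamine 110 read kinetically (Ex 485/Em 531) for 7 min.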
Chain of Ubiquitin carboxyl-terminal hydrolase 2 (Homo sapiens) (O75604 whole entry, looked up): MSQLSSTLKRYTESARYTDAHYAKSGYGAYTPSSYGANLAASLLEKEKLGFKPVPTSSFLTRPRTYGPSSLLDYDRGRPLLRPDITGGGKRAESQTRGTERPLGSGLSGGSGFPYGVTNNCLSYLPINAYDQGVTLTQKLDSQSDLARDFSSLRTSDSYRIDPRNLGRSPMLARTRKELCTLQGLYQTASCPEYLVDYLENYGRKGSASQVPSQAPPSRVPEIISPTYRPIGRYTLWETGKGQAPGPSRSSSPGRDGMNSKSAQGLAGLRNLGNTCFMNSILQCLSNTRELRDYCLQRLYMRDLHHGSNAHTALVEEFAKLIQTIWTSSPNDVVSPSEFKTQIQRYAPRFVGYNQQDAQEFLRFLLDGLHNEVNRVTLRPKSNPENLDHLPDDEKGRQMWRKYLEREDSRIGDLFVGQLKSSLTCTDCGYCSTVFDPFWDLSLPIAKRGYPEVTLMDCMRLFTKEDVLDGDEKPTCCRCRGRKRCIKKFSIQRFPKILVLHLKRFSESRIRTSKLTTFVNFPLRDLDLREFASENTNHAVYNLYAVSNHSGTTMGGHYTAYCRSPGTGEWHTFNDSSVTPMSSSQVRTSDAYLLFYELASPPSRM
Turning to `Cc1ccc(S(=O)(=O)Nc2cc(C)c(O)c(S(=O)(=O)c3ccc(C)cc3)c2)cc1`, the “activity change, negative = inhibition” value is -10.6%. Still for that read-out and setting: the same measure for `O=C(Nc1ccncc1)c1ccc(S(=O)(=O)Nc2ccccc2)cc1`: -4.98%. For the compound `O=C(Nc1ccc(N2CCCC2)cc1)C(c1ccccc1)c1ccccc1`, the “activity change, negative = inhibition” value was -19.6%. The same measure, in the same setting: the same measure for `COc1ccc(-n2c(O)c(/C=N/n3cnnc3)c3ccccc3c2=O)cc1`: -3.98%. Regarding `CCNC1=C(Cl)C(=O)c2ccccc2C1=O`, the “activity change, negative = inhibition” value is -12.4%. Consider `O=C(Nc1ccc(N2CCCC2)cc1)c1ccc(Br)cc1`, for which the Potency was 8.91 µM (active). On to `CCOC(=O)c1[nH]c2ccc(OC)cc2c1NC(=O)CCN1CCCC(C)C1` (configuration not stated), for which the “activity change, negative = inhibition” value was -9.84%. The same measure, in the same setting: with `C=CCNCCOCCOc1ccccc1-c1ccccc1` the figure was -6.42%. On the same count and under the same terms, the same measure for `O=C(NC(=S)N1CCCc2ccccc21)c1ccc([N+](=O)[O-])cc1`: -8.15%; for `CCCOc1ccc(N2C(=O)CC(NCCc3ccc(S(N)(=O)=O)cc3)C2=O)cc1` (configuration not stated): -20.6%.

As to `CC[n+]1c(/C=C/N(C)c2ccccc2)n(-c2ccccc2)c2ccc(-c3nc4ccccc4s3)cc21`, the “activity change, negative = inhibition” value is -26.5%. In the case of `O=C(Nc1ccc(Nc2ccncc2)cc1)c1ccc(Nc2ccnc3ccc([N+](=O)[O-])cc23)cc1`, the Potency was 7.08 µM (active).

Regarding `CCN(CC)c1ccc2nc3ccccc3[n+](CC)c2c1`, the “activity change, negative = inhibition” value is -12.3%. The same measure, in the same setting: the same measure for `O=C(c1ccco1)N1CCN(C(c2cccs2)c2sc3ncnn3c2O)CC1` (configuration not stated): -4.24%.

Take `O=C(/C=C1\NC2(CCCC2)Cc2ccccc21)C(=O)N/N=C/c1ccc(O)c(O)c1`: the Potency is 7.94 µM (active).

In the case of `Cc1cc(C(=O)Nc2ccccc2N2CCOCC2)c2ccccc2n1`, the “activity change, negative = inhibition” value is -9.38%. On the same count and under the same terms, the same measure for `O=C1CC(Nc2ccc(N3CCOCC3)cc2)C(=O)N1c1cccc(C(F)(F)F)c1` (configuration not stated): -18.5%.
